Pin1 inh: inhibitors of human Pin1 | Q13526 | Pin1 FP peptide displacement, HiFluor488, 10 min | Potency, µM (top dose mostly 115 µM), without a hit: top-dose activity, negative = inhibition, most hits filed as inhibitors | 390,000 tested, 0.009% active | AID 504891; active = well fitted inhibition curve with a large enough effect in the polarisation, with a control signal flat, not every such curve was filed as active; inconclusive = small, poorly fitted or top-dose-only effect, or effect the other way, or a change in a side signal; inactive = no such curve, though single readings can be large or run the other way; the % refers to the polarisation; note: potency is the fitted concentration of half-maximal effect
PI4K2A block: PI4K2A (human) kinase inhibition | 420,000 tested, 0.13% active | AID 1346378 | activity change, negative = inhibition, % at 76.9 µM | purified PI4K2A, ADP-Glo luminescence, 1 h; active compounds read low; in the data active = activity change below about -50%; inconclusive = mostly about -30% to -49%;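 note: -100% = wells without enzyme as full effect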
Target sequence (Q9BTU6 whole entry, looked up): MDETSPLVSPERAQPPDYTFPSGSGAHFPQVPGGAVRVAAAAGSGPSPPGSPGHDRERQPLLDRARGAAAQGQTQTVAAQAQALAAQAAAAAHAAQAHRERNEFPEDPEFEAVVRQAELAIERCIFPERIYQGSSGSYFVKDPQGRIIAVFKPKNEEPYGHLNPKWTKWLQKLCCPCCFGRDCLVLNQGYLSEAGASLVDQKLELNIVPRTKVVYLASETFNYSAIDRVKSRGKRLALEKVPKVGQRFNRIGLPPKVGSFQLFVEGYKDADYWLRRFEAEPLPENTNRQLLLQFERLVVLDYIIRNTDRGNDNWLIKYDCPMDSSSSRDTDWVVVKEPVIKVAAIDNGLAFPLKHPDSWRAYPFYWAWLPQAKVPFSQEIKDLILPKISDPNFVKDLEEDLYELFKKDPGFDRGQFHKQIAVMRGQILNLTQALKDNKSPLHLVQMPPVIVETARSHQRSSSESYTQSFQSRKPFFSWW
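PI4K2A activity was measured by ADP-Glo luminescence: enzyme (4 ug/mL stock) and phosphatidylinositol (1.2 mM stock) in Tris pH 7.5/MgCl2/EGTA/Triton X-100 buffer were reacted with ATP (300 microM stock) for one hour at ambient temperature.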
Chronic BCR inh: inhibitors of chronic active B-cell receptor signaling | ABC-DLBCL IkBa-CBG/CBR reporter, luminescence ratio, 4 h | Potency, µM (highest dose often 46.1 µM), for inactives: at the top dose activity change, negative = inhibition, actives largely listed as inhibitors | 340,000 tested, 0.05% active | AID 493014; active = well fitted inhibition curve with a large enough effect in the signal ratio, with a control signal flat, not every such curve was filed as active; inconclusive = small, poorly fitted or top-dose-only effect, or effect the other way, or a change in a side signal; the % refers to the signal ratio;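 note: potency is the fitted concentration of half-maximal effect; plate controls were basal doxycycline-induced cells for no effect and cells given 10 µM MG132 for full effect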
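Doxycycline induced both beetle luciferases in TMD8 lymphoma cells; IKK-driven degradation limits the IkappaBalpha-fused green signal, while red luminescence normalises for cell number and nonspecific effects. Compounds tested up to 46 uM, 4 hrs.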
Tb PFK block: blocks T. brucei phosphofructokinase | O15648 | T. brucei PFK, ADP-Glo luminescence | Potency, µM (highest dose often 57.5 µM), without a hit: at the highest dose activity, negative = inhibition, most hits filed as inhibitors | 330,000 tested, 0.17% active;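 note: potency is the fitted concentration of half-maximal effect; 0% = uninhibited 1x PFK enzyme wells and -100% = no-enzyme wells; nearly all actives have a fitted effect of over 60% in size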
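Luminescent ADP detection (ADP-Glo, two-step: ATP depletion then ADP-to-ATP conversion for luciferase) reported PFK activity after 45 min room-temperature reaction of 1.25 nM enzyme with 0.5 mM F6P and 0.1 mM ATP at pH 8.0.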
PGK inhibitor: inhibitors of T. brucei phosphoglycerate kinase | PGK/GAPDH coupled, Kinase-Glo luminescence, 60 min | Potency, µM (highest dose often 57.5 µM), inactives show at the highest dose activity change, negative = inhibition, hits mostly inhibitors | 380,000 tested, 0.043% active | AID 602233; note: potency is the fitted concentration of half-maximal effect; nearly all actives have a fitted effect of over 60% in size
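Recombinant glycosomal PGK reaction used 1,3-bisphosphoglycerate generated in-well by GAPDH (100nM final) in 100mM TEA pH 7.6, 5mM MgCl2, 0.01% Tween-20. After 60 minutes at room temperature, ATP was read by Kinase-Glo Plus luminescence end-point.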
* hit, by the source's call; i = inactive; u = inconclusive; x = no result given. In the library only some 0.34% were active in any assay of this set; here they are far more common. Unless noted, calls come from the whole dose curve; as a rule, active = well fitted curve in the direction sought with a large enough effect; inconclusive = small, poorly fitted or top-dose-only effect, or another doubt; inactive = no such curve, though single readings can be large; an effect the other way counts as inactive or inconclusive. Unless noted, % is set by controls: 0 for no effect and ±100 for the full control effect.

SMILES	Pin1 inh	PI4K2A block	Chronic BCR inh	Tb PFK block	PGK inhibitor
Cc1ccc(NS(=O)(=O)c2cc3c(cc2C)OCC(=O)N3)cc1C	0%	x	x	x	x
COc1ccc(-c2nc3ccccn3c2Cl)cc1	2%	-52*	u	-18%	u
CC(Cc1ccccc1)N(C)Cc1ccco1 (centres undefined)	x	-1	x	x	x
Nc1cc(C(=O)O)c(N)c2c1C(=O)c1ccccc1C2=O	u	-55*	u	-12%	u
C[C@H]1C[C@H]2[C@@H]3CCC4=CC(=O)C=C[C@]4(C)[C@H]3C(=O)C[C@]2(C)[C@@]1(O)C(=O)CO	x	1	x	x	x
COc1ccc(NC(=O)Nc2ccc(N3CCOCC3)c3nonc23)c(OC)c1	14%	-8	-4%	-1%	3%
CCOc1ccc2nc(NS(=O)(=O)Cc3ccccc3)sc2c1	0%	-1	7.3µM*	-3%	5%
O=C(c1[nH]ncc1[N+](=O)[O-])N1CCOCC1	-5%	-4	3%	4%	-6%
O=C(Nc1cccc(O)c1)c1cc(-c2ccc3c(c2)OCO3)on1	2%	-72*	u	-8%	-10%
O=C(O)c1cc(S(=O)(=O)Nc2ccc3oc(=O)sc3c2)ccc1O	u	-68*	7%	-27%	-10%
COc1ccc(C2Nc3ccccc3C(=O)N2Cc2cccc(C(F)(F)F)c2)cc1COc1ccc(NC(C)=O)cc1 (centres undefined)	0%	x	x	x	x
COC/C=C/C1=CC2=CC(=O)C(C)(OC(=O)c3cnc4ccccc4n3)C(=O)C2=CN1c1ccc(CO)cc1 (centres undefined)	x	x	11%	4.8µM*	x
CCOc1ccc2nc(NC(=O)c3ccccc3)sc2c1	5%	-58*	x	x	u
O=C(O)c1ccc2nc(-c3ccccc3)sc2c1	1%	-52*	u	3%	-12%
COc1cc(F)cc(F)c1[S+](=O)([O-])N1CCN([S+](=O)([O-])c2ccc3c(c2)OCCO3)CC1	1%	x	x	x	x
O=S1(=O)N=C(Oc2ccc3ccccc3c2)c2ccccc21	2%	x	x	x	x
CC(C)(C)c1ccc(-c2nnc(SCC(=O)Nc3ccc(S(=O)(=O)Nc4nccs4)cc3)n2Cc2ccco2)cc1	x	-56*	x	x	x
Cc1ccc2c(c1)C(N1CCCC1=O)CC(c1ccco1)N2 (centres undefined)	-9%	-62*	u	u	u
O=C(O)c1cc[c]([Hg][Cl])cc1	2%	u	u	4.3µM*	i
Oc1ccc(C(=S)N2CCCC2)cc1	-8%	-5	-5%	-12%	-1%
COc1cc2c(cc1OC)CN(C(=O)COc1ccccc1C#N)CC2	17%	1	-14%	2%	0%
S=C(NCc1cccc(Cl)c1)NCc1ccco1	0%	-8	4%	-16%	i
CC(C)N1CCN(c2cccc(Nc3nn4c(=O)c5ccccc5nc4s3)c2)CC1	1%	x	x	x	x
CN(N=O)c1ccc(O)c(O)c1	x	-57*	x	x	x
O=C1C(=O)N(CCCn2ccnc2)C(c2ccc(Br)cc2)/C1=C(\O)c1ccc2c(c1)OCCO2 (centres undefined)	-1%	1	-3%	0%	-3%
SMILES	Pin1 inh	PI4K2A block	Chronic BCR inh	Tb PFK block	PGK inhibitor
Nc1cc2sc(-c3ccc(C(=O)O)cc3)nc2cc1Cl	3%	-76*	u	7%	u
COc1ccc(C(=S)N2CCN(c3ccccc3Cl)CC2)cc1OC	2%	3	2%	u	-1%
Cc1ccc(C=C2C(=O)c3ccccc3C2=O)s1	44%	-53*	-13%	-20%	u
O=C(Nc1ccc(F)cc1)Nc1ccc(N2CCOCC2)c2nonc12	9%	-59*	-12%	0%	-1%
O=C1c2ccccc2C(=O)N1c1ccncc1	3%	x	x	x	x
O=[S+]([O-])(c1c(F)cccc1F)N1CCN([S+](=O)([O-])c2csc3ccccc23)CC1	-1%	x	x	x	x
O=C(Nc1nc(-c2ccco2)c(-c2ccco2)s1)C1CC(=O)N(c2ccc3c(c2)OCCO3)C1 (centres undefined)	u	-56*	u	u	-16%
COc1cc(/C=N/NC(=O)c2cc(O)cc(O)c2)ccc1OC(=O)c1ccccc1	u	-4	u	-19%	13µM*
O=C(/C=C\Nc1ccc2c(c1)OCO2)c1ccccn1	17%	-55*	u	-19%	u
COc1cc(-c2nnn(CC(=O)NC3CCS(=O)(=O)C3)n2)ccc1OCc1ccccc1 (centres undefined)	4%	-60*	u	3%	i

Assay outcomes as filed in PubChem.
